From ChEMBL document CHEMBL1961873, “Compounds: GSK PKIS; Assays: Nanosyn kinase panel” (2012) come the findings set out here.

The target in test [1] is Ribosomal protein S6 kinase alpha-6 (Homo sapiens) (UniProt Q9UK32). The following applies: at 1 µM.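 Also: each value is a mean inhibition of RSK4 from a GSK PKIS panel screen.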
The target in test [2] is T1, Serine/threonine-protein kinase Sgk1 (Homo sapiens) (UniProt O00141).
T1 sequence (whole entry): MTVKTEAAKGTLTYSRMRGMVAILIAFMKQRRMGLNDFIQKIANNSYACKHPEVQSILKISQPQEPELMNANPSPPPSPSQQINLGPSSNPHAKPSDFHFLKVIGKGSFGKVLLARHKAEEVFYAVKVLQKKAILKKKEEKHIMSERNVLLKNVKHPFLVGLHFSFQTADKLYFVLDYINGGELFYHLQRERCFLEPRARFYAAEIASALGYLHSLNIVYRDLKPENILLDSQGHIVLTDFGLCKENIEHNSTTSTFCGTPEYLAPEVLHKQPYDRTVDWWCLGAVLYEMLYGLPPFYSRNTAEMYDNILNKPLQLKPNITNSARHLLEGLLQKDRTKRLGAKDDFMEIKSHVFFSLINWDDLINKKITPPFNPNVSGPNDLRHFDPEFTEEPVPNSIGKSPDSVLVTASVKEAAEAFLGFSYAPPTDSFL
The following applies: at 0.1 µM.

Test [3] concerns the target T1, Serine/threonine-protein kinase Sgk1 (Homo sapiens). The following applies: at 1 µM.
Test [4] concerns the target T2, Serine/threonine-protein kinase Sgk2 (Homo sapiens) (UniProt Q9HBY8).
T2 sequence (whole entry): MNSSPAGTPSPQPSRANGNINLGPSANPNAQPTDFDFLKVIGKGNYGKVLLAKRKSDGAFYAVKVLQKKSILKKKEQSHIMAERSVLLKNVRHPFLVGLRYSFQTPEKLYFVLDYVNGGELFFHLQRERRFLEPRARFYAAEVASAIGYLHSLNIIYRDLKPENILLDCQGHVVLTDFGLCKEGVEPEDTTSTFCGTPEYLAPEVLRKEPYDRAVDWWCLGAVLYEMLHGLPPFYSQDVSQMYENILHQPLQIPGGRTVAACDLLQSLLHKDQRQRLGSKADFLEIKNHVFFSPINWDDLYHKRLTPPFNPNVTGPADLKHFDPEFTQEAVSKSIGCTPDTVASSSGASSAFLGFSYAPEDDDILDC
The following applies: at 0.1 µM.

Test [5] deals with T2, Serine/threonine-protein kinase Sgk2 (Homo sapiens). Particulars: at 1 µM.
The target of test [6] is T3, Serine/threonine-protein kinase Sgk3 (Homo sapiens) (UniProt Q96BR1).
T3 sequence (whole entry): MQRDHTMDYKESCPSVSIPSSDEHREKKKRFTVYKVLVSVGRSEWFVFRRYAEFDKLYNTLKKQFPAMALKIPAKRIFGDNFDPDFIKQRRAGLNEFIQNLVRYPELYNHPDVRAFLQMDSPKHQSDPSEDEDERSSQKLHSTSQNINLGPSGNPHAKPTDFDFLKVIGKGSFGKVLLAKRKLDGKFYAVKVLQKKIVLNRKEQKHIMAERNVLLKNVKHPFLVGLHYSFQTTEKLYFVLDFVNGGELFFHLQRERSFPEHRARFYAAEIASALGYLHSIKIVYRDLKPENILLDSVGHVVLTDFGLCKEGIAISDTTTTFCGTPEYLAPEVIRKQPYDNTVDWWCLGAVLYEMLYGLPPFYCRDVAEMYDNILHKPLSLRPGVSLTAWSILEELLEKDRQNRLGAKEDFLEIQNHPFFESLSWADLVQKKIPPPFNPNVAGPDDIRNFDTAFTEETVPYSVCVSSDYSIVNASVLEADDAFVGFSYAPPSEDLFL
The following applies: at 0.1 µM.

For test [7], the target named is T3, Serine/threonine-protein kinase Sgk3 (Homo sapiens). The following applies: at 1 µM.
The target of test [8] is 5'-AMP-activated protein kinase catalytic subunit alpha-1 (Homo sapiens) (UniProt Q13131). Particulars: at 0.1 µM.
Test [9] shares this target. The following applies: at 1 µM.
The target of test [10] is 5'-AMP-activated protein kinase catalytic subunit alpha-2 (Homo sapiens) (UniProt P54646). The following applies: at 0.1 µM.
The target is the same in test [11]. The following applies: at 1 µM.
Test [12] deals with T4, NUAK family SNF1-like kinase 1 (Homo sapiens) (UniProt O60285).
T4 sequence (whole entry): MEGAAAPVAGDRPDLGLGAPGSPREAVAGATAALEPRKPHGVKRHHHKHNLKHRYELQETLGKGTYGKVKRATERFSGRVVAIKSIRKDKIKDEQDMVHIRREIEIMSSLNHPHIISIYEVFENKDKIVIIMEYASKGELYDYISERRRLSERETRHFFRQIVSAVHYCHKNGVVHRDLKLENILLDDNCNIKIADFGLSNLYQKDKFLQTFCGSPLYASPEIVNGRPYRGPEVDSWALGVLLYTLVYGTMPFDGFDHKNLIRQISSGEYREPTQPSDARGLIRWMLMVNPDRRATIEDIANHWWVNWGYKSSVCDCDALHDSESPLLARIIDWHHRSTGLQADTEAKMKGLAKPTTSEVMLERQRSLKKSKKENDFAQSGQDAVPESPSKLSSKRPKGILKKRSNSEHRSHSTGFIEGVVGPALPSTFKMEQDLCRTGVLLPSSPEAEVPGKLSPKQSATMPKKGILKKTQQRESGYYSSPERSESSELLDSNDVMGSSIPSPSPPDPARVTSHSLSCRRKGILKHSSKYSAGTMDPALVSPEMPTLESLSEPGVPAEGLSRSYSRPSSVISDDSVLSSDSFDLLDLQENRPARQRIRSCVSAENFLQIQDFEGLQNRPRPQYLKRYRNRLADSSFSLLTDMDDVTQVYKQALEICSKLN
Particulars: at 0.1 µM.

Test [13] concerns the target T4, NUAK family SNF1-like kinase 1 (Homo sapiens). Particulars: at 1 µM.
For test [14], the target named is T5, Serine/threonine-protein kinase BRSK1 (Homo sapiens) (UniProt Q8TDC3).
T5 sequence (whole entry): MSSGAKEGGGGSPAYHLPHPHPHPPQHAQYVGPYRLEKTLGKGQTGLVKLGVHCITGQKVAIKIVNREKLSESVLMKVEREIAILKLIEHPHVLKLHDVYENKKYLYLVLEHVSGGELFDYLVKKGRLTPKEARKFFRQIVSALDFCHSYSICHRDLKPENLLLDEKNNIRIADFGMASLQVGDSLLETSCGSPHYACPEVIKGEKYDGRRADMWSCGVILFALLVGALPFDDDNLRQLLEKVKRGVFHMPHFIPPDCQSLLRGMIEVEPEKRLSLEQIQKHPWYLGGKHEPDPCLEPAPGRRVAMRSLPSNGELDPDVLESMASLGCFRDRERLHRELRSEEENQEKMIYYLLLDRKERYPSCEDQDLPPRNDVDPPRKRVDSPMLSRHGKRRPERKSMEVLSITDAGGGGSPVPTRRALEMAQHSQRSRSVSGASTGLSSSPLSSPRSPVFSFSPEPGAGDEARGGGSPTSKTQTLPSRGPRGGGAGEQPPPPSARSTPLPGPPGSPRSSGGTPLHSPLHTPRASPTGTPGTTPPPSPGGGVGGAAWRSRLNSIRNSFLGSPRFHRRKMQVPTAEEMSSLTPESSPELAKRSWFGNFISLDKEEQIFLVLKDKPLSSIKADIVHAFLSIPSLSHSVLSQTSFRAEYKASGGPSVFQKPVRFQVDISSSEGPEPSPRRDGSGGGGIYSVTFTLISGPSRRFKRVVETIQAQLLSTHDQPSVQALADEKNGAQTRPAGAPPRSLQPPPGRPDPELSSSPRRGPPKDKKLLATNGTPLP
Particulars: at 0.1 µM.

Test [15] deals with T5, Serine/threonine-protein kinase BRSK1 (Homo sapiens). The following applies: at 1 µM.
The target in test [16] is T6, Serine/threonine-protein kinase BRSK2 (Homo sapiens) (UniProt Q8IWQ3).
T6 sequence (whole entry): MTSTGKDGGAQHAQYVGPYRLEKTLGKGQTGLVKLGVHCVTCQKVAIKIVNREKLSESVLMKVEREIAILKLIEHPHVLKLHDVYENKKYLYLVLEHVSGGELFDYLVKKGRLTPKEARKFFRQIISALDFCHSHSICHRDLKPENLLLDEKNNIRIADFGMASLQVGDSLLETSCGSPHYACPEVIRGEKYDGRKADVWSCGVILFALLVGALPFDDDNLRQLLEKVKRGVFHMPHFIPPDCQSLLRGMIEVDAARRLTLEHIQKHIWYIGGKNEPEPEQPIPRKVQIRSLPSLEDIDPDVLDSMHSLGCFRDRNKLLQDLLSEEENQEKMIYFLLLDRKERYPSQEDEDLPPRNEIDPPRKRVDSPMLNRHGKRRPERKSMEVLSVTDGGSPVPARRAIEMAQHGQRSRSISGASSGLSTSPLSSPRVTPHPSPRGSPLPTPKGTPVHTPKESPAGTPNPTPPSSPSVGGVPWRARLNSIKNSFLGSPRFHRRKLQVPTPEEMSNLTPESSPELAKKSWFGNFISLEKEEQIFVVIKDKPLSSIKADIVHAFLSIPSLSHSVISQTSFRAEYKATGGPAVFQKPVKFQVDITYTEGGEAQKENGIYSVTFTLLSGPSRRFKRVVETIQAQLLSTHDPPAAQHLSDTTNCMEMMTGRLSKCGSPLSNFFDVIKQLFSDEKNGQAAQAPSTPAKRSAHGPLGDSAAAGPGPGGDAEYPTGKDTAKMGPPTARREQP
Particulars: at 0.1 µM.

The target of test [17] is T6, Serine/threonine-protein kinase BRSK2 (Homo sapiens). Particulars: at 1 µM.
Test [18] concerns the target Calcium/calmodulin-dependent protein kinase type 1D (Homo sapiens) (UniProt Q8IU85). The following applies: at 0.1 µM.
Test [19] has the same target. The following applies: at 1 µM.
Test [20] addresses Calcium/calmodulin-dependent protein kinase type II subunit alpha (Homo sapiens) (UniProt Q9UQM7). The following applies: at 0.1 µM.

5'-AMP-activated protein kinase catalytic subunit alpha-2 (Homo sapiens), sequence (P54646 whole entry, looked up): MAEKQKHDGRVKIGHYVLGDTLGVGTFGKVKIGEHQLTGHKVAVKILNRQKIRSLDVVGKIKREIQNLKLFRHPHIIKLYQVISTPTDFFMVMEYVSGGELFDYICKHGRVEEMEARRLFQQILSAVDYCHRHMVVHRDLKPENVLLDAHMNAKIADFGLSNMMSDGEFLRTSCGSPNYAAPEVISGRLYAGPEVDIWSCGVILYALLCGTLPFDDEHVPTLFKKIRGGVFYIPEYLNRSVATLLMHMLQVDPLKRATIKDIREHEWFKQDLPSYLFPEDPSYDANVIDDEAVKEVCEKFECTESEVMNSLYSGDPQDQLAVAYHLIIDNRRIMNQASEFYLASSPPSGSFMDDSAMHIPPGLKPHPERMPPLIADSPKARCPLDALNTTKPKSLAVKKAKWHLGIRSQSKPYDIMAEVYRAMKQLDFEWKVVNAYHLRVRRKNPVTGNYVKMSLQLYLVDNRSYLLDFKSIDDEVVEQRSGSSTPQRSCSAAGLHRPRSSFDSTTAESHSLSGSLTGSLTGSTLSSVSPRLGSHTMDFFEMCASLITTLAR
Calcium/calmodulin-dependent protein kinase type II subunit alpha (Homo sapiens), sequence (Q9UQM7 whole entry): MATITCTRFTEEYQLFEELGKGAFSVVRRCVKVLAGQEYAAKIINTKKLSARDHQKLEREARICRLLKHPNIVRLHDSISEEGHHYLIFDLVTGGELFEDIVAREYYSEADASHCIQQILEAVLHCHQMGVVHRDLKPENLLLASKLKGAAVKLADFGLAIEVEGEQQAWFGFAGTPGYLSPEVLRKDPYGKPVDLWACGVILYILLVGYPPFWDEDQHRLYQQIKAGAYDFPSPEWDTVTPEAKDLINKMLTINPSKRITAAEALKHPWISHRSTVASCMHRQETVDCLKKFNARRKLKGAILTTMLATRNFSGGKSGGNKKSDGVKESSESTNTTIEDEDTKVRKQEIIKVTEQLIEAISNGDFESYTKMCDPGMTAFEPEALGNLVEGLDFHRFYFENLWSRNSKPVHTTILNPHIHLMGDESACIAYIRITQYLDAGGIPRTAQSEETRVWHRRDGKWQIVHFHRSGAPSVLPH
Calcium/calmodulin-dependent protein kinase type 1D (Homo sapiens), sequence (Q8IU85 whole entry, looked up): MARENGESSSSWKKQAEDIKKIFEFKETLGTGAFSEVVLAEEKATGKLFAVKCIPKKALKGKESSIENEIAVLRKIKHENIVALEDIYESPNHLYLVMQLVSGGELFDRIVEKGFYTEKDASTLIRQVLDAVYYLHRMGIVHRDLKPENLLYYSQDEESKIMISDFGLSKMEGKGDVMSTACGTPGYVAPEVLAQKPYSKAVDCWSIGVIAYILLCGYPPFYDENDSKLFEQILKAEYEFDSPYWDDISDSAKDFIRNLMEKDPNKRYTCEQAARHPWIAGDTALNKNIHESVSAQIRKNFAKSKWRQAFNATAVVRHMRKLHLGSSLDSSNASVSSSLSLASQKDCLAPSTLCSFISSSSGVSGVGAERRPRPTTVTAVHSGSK
Ribosomal protein S6 kinase alpha-6 (Homo sapiens), sequence (Q9UK32 whole entry): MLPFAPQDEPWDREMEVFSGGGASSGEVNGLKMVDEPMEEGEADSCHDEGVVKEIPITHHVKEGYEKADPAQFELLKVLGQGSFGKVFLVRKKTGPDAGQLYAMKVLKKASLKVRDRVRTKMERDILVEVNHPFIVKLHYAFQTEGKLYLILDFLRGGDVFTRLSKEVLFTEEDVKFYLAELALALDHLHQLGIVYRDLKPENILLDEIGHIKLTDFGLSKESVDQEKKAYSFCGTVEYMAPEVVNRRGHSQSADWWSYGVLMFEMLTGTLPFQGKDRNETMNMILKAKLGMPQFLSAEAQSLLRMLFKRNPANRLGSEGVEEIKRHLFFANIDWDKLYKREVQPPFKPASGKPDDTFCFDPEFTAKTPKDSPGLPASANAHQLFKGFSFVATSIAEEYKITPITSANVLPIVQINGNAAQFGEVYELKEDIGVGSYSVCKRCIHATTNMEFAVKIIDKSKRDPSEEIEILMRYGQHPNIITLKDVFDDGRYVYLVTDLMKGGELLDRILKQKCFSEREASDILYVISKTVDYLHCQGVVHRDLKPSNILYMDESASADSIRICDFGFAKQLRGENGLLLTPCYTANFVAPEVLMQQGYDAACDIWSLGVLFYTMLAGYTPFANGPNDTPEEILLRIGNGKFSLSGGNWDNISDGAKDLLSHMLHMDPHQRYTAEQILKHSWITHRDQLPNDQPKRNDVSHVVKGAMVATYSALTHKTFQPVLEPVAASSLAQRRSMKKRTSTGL
5'-AMP-activated protein kinase catalytic subunit alpha-1 (Homo sapiens), sequence (Q13131 whole entry, looked up): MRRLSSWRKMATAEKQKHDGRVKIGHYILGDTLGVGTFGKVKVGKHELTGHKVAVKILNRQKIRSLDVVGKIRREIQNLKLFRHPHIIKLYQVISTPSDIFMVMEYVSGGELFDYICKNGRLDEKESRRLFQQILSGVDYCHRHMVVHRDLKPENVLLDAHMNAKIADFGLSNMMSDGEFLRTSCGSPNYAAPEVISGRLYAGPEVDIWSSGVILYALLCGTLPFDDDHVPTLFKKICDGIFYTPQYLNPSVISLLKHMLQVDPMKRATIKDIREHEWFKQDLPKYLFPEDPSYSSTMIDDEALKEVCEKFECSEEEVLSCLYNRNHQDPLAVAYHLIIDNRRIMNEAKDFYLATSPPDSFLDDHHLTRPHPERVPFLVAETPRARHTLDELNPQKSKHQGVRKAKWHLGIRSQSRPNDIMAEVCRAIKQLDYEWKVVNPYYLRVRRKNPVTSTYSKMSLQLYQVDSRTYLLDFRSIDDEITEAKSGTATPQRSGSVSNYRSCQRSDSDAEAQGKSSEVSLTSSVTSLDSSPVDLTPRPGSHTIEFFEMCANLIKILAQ

One may read the inhibition as the relative decrease from the control value, in per cent. On to `Nc1nc(-c2ccc(F)cc2)c(-c2ccc3ncccc3n2)s1`, for which the inhibition came out at 3.36% in test [1]; 2.87% in test [2]; 4.24% in test [3]; 4.24% in test [4]; 4.34% in test [5]; 4.05% in [6]. Also, the inhibition in test [7] is 3.66%; in [8] it was 3.33%; in test [9] it was 5.29%; in [10] it was 1.85%; in test [11], 3.37%; in test [12] it was 3.85%. For the same compound, the inhibition came out at 7.09% in [13]; 1.97% in test [14]; 3.32% in test [15]; 2.41% in [16]; 5.28% in test [17]; 0.67% in test [18]. Also, the results for the inhibition in [19] and in test [20] were 0.5% and 4.42%, respectively.
Take `Cc1ccc2c(-c3ccnc(Nc4ccccc4)n3)c(-c3ccc(F)cc3)nn2n1`: the inhibition came to 4.74% in [1]; 2.01% in test [2]; 1.69% in test [3]; 2.15% in test [4]; 3.69% in test [5]; 2.63% in [6]. Moreover, the inhibition in [7] is 2.1%; in test [8] it was 2.48%; in test [9] it was 2.15%; in test [10], 0.59%; in test [11] it was 3.36%; in [12], 1.74%. In addition, the inhibition in [13] turned out to be 6.31%; in test [14] it was 1.47%; in [15] it was 1.77%; in test [16], 1.27%; in [17] it was 0.62%; in test [18], 0.93%. Also, the inhibition was 1.34% in test [19] and 4.27% in [20].
Take `COc1cc(N2CCN(C(C)C)CC2)ccc1Nc1nc(Nc2ccc(F)cc2C(N)=O)c2cc[nH]c2n1`: the inhibition in [1] was 54.8%; in test [2], -0.27%; in test [3] it was 1.48%; in test [4] it was 3.52%; in [5], -3.53%; in test [6], 0.95%. The inhibition in test [7] was determined as 0.42%; in test [8], 6.33%; in [9] it was 33.5%; in test [10] it was 6.34%; in test [11], 13.2%; in [12], 66.6%. The inhibition in test [13] is 85%; in [14] it was 2.21%; in test [15], -0.11%; in test [16], 0.22%; in test [17], 1.71%; in test [18], 10.9%. The inhibition in [19] was found to be 52.8%; in test [20], 9.8%.
